# AmpC det inh = AmpC beta-lactamase inhibition, detergent assay. P00811. purified AmpC, nitrocefin hydrolysis with detergent. Potency, µM (series often up to 28.7 µM), inactives show top-dose activity change, negative = inhibition. actives 0.09% (n = 71,000); active = well fitted curve in the direction sought with a large enough effect; inconclusive = small, poorly fitted or top-dose-only effect; also: % is scaled to controls: 0 for no effect and ±100 for the full control effect
# Target sequence (P00811 whole entry, looked up): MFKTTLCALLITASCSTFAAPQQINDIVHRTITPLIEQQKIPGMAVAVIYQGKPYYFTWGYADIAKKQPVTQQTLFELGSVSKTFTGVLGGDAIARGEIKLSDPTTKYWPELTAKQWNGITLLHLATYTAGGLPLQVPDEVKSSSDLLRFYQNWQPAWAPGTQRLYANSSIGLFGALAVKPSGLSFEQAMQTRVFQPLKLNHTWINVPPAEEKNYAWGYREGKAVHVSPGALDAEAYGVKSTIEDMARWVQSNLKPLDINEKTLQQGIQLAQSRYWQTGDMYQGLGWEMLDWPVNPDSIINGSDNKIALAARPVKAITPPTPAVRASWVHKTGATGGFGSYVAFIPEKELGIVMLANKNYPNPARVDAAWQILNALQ
#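 E. coli AmpC (5.3 nM) in 20 mM phosphate pH 7.0 with 0.01% Triton X-100, preincubated 15 min RT with compound; nitrocefin (2 uL of 800 uM stock) hydrolysis followed by 480 nm absorbance every 20 s over 4 min.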
# SmPrx2 inh = inhibitors of Schistosoma mansoni peroxiredoxin 2; S. mansoni Prx2 activity coupled to TGR/GSH (TGR is thioredoxin glutathione reductase), NADPH fluorescence loss, qHTS; actives 0.07% (n = 65,000); Potency, µM
#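 Enzyme mix: 100 uM NADPH, 25 nM TGR, 700 uM GSH, 50 nM Prx2 in 100 mM phosphate pH 7.4, 10 mM EDTA, 0.01% Tween-20. 15 min RT with compound; NADPH/GSH added, H2O2 starts reaction; NADPH fluorescence read 8 min.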
# AmpC nodet inh = inhibitors of E. coli AmpC beta-lactamase without detergent; Potency, µM (series often up to 28.7 µM), for inactives: at the top dose activity change, negative = inhibition; actives 1.8% (n = 71,000); AID 585; AmpC nitrocefin hydrolysis, absorbance 480 nm, no detergent; P00811; also: % of control where 0% means no effect
#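 AmpC in 20 mM phosphate buffer pH 7.0 was preincubated 15 min at room temperature with compounds. Nitrocefin (800 uM stock) was then added and hydrolysis followed at 480 nm every 20 s for 4 min.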
# Anthrax LT inh = blocks cellular internalization of anthrax lethal toxin | Cells, anthrax lethal toxin internalization, FRET ratio (460/530) | Potency, µM (series often up to 40 µM), without a hit: at the top dose activity change, negative = inhibition, actives largely listed as inhibitors | actives 0.67% (n = 70,000); also: % is scaled to controls: 0 for no effect and ±100 for the full control effect; nearly all actives have a fitted effect of over 50% in size
# * marks the source's active call; other numbers are inactive results; ? = inconclusive; nt = no result given; ! = not confirmed by another sample; [ ] = another dose, or the depositor's remark. Hits are enriched below; roughly 2.6% of the tested compounds scored in any of these assays. Unless noted, calls follow the shape of the full dose curve. Potency is read from the fitted curve at half-maximal effect.
SMILES,AmpC det inh,SmPrx2 inh,AmpC nodet inh,Anthrax LT inh
C/C(=C\[C@@H](NP(=O)(c1ccccc1)c1ccccc1)c1ccccc1)CO[Si](c1ccccc1)(c1ccccc1)C(C)(C)C,13%,nt,5%,-13%
CC(C)CCNc1ncnc2[nH]ncc12,3%[5.75 µM],>57,-5%[5.75 µM],-1%[8 µM]
CCCCN(CC)S(=O)(=O)c1ccc(C(=O)Nc2nnc(-c3ccccc3Cl)o2)cc1,-1%,>57,6.3µM*,11%
O=c1[nH]c(=O)n(Cc2ccccc2)c(O)c1C=Nc1ccc(CN2CCOCC2)cc1,12%,>57,119%,-5%
COc1ccc(-n2c(Cc3cccn3C)nnc2SCC(=O)Nc2cc(Cl)ccc2OC)cc1,11%,>57,116%,?
COc1cc(S(=O)(=O)NCc2ccc3c(c2)OCO3)ccc1Cl,7%,>57,-14%,?
Nc1c(S(=O)(=O)O)cc(Nc2ccc(Nc3nc(Cl)nc(Nc4ccc(S(=O)(=O)O)cc4)n3)c(S(=O)(=O)O)c2)c2c1C(=O)c1ccccc1C2=O,13µM*,>57,-35%,?
COCCCNC(=O)CCCn1c(=O)[nH]c2ccccc2c1=O,-4%,>57,-9%,-10%
Cc1nnc(NC(=O)Oc2ccccc2)s1,14%,>57,-14%,-5%
O=C(NCc1ccc(Cl)cc1)c1cc(-c2cccs2)on1,19%,>57,7.9µM*,3%
Cc1ccc(-c2nc(CS(=O)CC(=O)NCCCN3CC(C)CC(C)C3)c(C)o2)cc1 (stereo not drawn),14%,>57,4µM*[single pt active],-7%
COc1ccc2c(CC(=O)Nc3ccc(OC)c(NS(=O)(=O)c4ccc(F)cc4)c3)coc2c1,-3%,>57,?,10µM*
COc1cccc(NC(=O)c2oc3ccccc3c2NC(=O)C(C)(C)C)c1,5%,>57,11%,13µM*
CNc1nc(SC)nc(N2CCOCC2)n1,-3%,>57,-1%,1%
Cc1ccccc1CSc1nnc(C)c(=O)[nH]1,12%,>57,4µM*[single pt active],-10%
O=C(Nc1cnc2ccccc2c1)c1cccnc1,10%,>57,4µM*[single pt active],-6%
CN1CCN(c2ncnc3ccc(-c4ccccc4C#N)cc23)CC1,5%,>57,45%,?
Cc1cc(NC(=O)c2cc(-c3ccco3)on2)nn1Cc1ccc(Cl)cc1,-3%,>57,16µM*,-24%
O=S(=O)(N1CCCCC1)n1nnc2ccccc21,-1%,>57,-5%,4%
CCS(=O)(=O)N1CCC[C@H]2CN3CCc4cc(OC)ccc4[C@@H]3C[C@@H]21,0%,>57,26%,0%
OCCN1CCN(CCCN2c3ccccc3Sc3ccc(Cl)cc32)CC1,0%[12.8 µM],>57,124%[12.8 µM],25µM*!
COC(=O)CCc1nc2ccccc2[nH]c1=O,4%,>57,-5%,0%
CC(C)N(CCCNC(=O)CC1Oc2ccccc2NC1=O)Cc1ccccc1 (stereo not drawn),12%,>57,4µM*[single pt active],-14%
CCOC(=O)CSc1nnc(N)s1,2%,>57,-11%,?
O=c1[nH]cnc2c1N1CCC2CC1,-6%,>57,-8%,-3%
SMILES,AmpC det inh,SmPrx2 inh,AmpC nodet inh,Anthrax LT inh
c1ccc(C(NCCNC(c2ccccc2)c2ccccc2)c2ccccc2)cc1,nt,nt,nt,10µM*
C[C@H](Oc1ccccc1)C(=O)N[C@@H]1C(=O)N2[C@@H]1SC(C)(C)[C@@H]2C(=O)O,0.63µM*,>57,0.25µM*,12%[3.58 µM]
CC(=O)c1cc2c(cc1NC(=O)CN1CCN(C(=O)c3ccco3)CC1)OCO2,11%,>57,4µM*[single pt active],-6%
CSc1ccc(CN(C)CC(=O)NC(=O)NC(C)(C)C)cc1,-3%,>57,23%,-24%
CCn1c(=O)c2cc(C(=O)NCc3cccs3)sc2c2ccccc21,15%,>57,4µM*[single pt active],-15%
COc1ccc(NC(=O)CCCN2C(=O)C3C4C=CC(C4)C3C2=O)c(OC)c1 (stereo not drawn),6%,>57,21%,3%
CCn1cc(C(=O)NC2CCCCC2)c(=O)c2cc(S(=O)(=O)N(C)C)ccc21,11%,>57,4µM*[single pt active],-9%
O=C(Cc1cccs1)Nc1ccc(S(=O)(=O)N2CCCCC2)cc1,-2%,>57,13µM*[single pt active],-3%
CC(C)(C)c1cc(O)c(C(C)(C)C)cc1O,-1%,>57,-6%,?
COC(=O)CSCc1nc2ccccc2[nH]c1=O,22%,>57,4µM*[single pt active],6%
CCN(CC)CCNC(=O)c1cn(C)c2ccc(S(=O)(=O)N(C)C3CCCCC3)cc2c1=O,12%,>57,4µM*[single pt active],4µM*
COc1ccc2c(c1)c(=O)oc1c(C)c3occ(C)c3cc12,-6%,>57,6%,5%
CN(C)c1cc(NC(=O)CN2CCOCC2)c2ccccc2n1,12%,>57,4µM*[single pt active],-20%
Cc1ccc2c(c1)NC(=O)C(CC(=O)NC1CCCCC1C)O2 (stereo not drawn),13%,>57,4µM*[single pt active],-5%
COc1ccc(CNc2oc(-c3ccccc3)nc2C#N)cc1,15%,>57,4µM*[single pt active],-2%
CC(C)(C)c1ccc(-c2nnc(SCc3ccc(Cl)cc3)n2-c2cccc(C(F)(F)F)c2)cc1,-6%[5.75 µM],>57,1%[5.75 µM],?
COC(=O)C1=C(C)NC2=C(C(=O)CC(C)(C)C2)C1c1cccc(C)n1 (stereo not drawn),11%,>57,0%,28%
COc1cccc(NC(=O)c2ccc(CN3CCN(c4ccccc4)CC3)cc2)c1,-5%,>57,32%,10µM*
CN(C)C(=O)N1CCC(C(=O)NCc2ccccc2Cl)CC1,-3%,>57,-14%,-7%
CCn1c(=O)c2cc(C(=O)Nc3cc(C)on3)sc2c2ccccc21,15%,>57,4µM*[single pt active],-8%
COc1ccc2ccccc2c1C1CC(=O)N2CN(Cc3ccco3)CSC2=C1C#N (stereo not drawn),0%,>57,4µM*[single pt active],?
CC(C)(C)NC(=O)CSc1nnc(-c2ccccn2)n1-c1ccccc1,7%,>57,16%,4%
CCCn1c(-c2ccc(F)cc2)nc2c(N3CCCN(Cc4ccccc4)CC3)nc(C)nc21,17%,nt,98%,6.3µM*
CO/N=C(\C(=O)N[C@@H]1C(=O)N2C(C(=O)O)=C(CSc3nc(=O)c(O)nn3C)CS[C@@H]12)c1csc(N)n1,13µM*,>57,13µM*,1%
O=C1Nc2ccccc2SC(c2ccccc2)C1O (stereo not drawn),-6%,>57,13µM*[single pt active],-17%
CCOCCCNC(=O)c1cc2c(-c3ccc(Cl)cc3)nn(C)c2s1,8%,>57,130%,-10%
CN1CCN(C2=C(Cl)C(=O)N(c3cccc(Cl)c3)C2=O)CC1,6%,nt,-13%,0%
CCOC(=O)C1CCCN(c2c(N3CCc4ccccc4C3)c(=O)c2=O)C1 (stereo not drawn),12%,>57,4µM*[single pt active],18%
CCN1CCCC1CNC(=O)c1cc2c(-c3ccc(Cl)cc3)nn(C)c2s1 (stereo not drawn),14%,>57,4µM*[single pt active],4µM*

# Source: PubChem BioAssay (National Center for Advancing Translational Sciences (NCATS))
